A selection: hits, their analogues and other compounds. The true share with any hit is near 19%.
SW480 rerep = inducers of DNA re-replication in SW480 colon cancer cells | 1.8% of 340,000 active | Potency, µM (top dose mostly 46.1 µM), inactives show at the top dose re-replication activation, actives largely listed as activators | SW480 DNA re-replication, Hoechst DNA content imaging, 48 h; also: potency is read from the fitted curve at half-maximal effect; % of control where 0% means no effect; nearly all actives have a fitted effect of over 55% in size
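Readout is total intensity of Hoechst-stained nuclei, excited at 405 nm and collected at 500-530 nm. Compound treatment lasted 48 hr at 37 C in 5% CO2 before staining.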
DT40 TDP1 no CPT = qHTS for Inhibitors of human tyrosyl-DNA phosphodiesterase 1 (TDP1): qHTS in cells in absence of CPT. 15% of 420,000 active. Potency, µM (top dose mostly 46.2 µM), for inactives: top-dose activity change, negative = growth inhibition, actives largely listed as inhibitors. DT40 Tdp1-/- hTDP1 cells, no CPT, ATP luminescence, 48 h; also: potency is read from the fitted curve at half-maximal effect; % is scaled to controls: 0 for no effect and ±100 for the full control effect; nearly all actives have a fitted effect of over 55% in size
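Compound effects on proliferation are scored in DT40 Tdp1-/-;hTDP1 cells in the absence of CPT. ATP levels (CellTiter-Glo luminescence) are recorded after a ≥48 hr, 37 °C incubation.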
IL-1B inflam inh = inflammasome signaling inhibition, IL-1 beta readout; activity change, % at 57.5 µM; 4.7% of 360,000 active; AID 743279; THP-1 LPS/ATP IL-1B secretion, AlphaLISA, 16 h; stronger effect = lower value; in the data active = activity change below about -50%; inconclusive = mostly about -30% to -49%; also: % is scaled to controls: 0 for no effect and ±100 for the full control effect
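THP-1 cells pretreated 1 hr with compounds (up to 57.5 uM final), then stimulated with LPS (250 ng/mL final) plus ATP (1.25 mM final); secreted IL-1B measured by AlphaLISA after 16 hr, decreased signal indicating inhibition.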
MCF10A rerep = DNA re-replication induction in MCF 10a cells. Potency, µM (doses to about 46.1 µM), for inactives: at the top dose activity, positive = re-replication, hits mostly activators. 2.9% of 350,000 active. MCF 10A DNA re-replication, Hoechst nuclear intensity, 48 h. AID 624296; also: potency is read from the fitted curve at half-maximal effect; % of control where 0% means no effect; nearly all actives have a fitted effect of over 50% in size
BCR signal inh = blocks chronic active B-cell receptor signaling; ABC-DLBCL IkBa-CBG/CBR reporter, luminescence ratio, 4 h; 0.05% of 340,000 active; AID 493014; Potency, µM (series often up to 46.1 µM), for inactives: top-dose activity change, negative = inhibition, usual class: inhibitors; active = well fitted inhibition curve with a large enough effect in the signal ratio, with a control signal flat, not every such curve was filed as active; inconclusive = small, poorly fitted or top-dose-only effect, or effect the other way, or a change in a side signal; the % refers to the signal ratio;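 also: potency is read from the fitted curve at half-maximal effect; plate controls were basal doxycycline-induced cells for no effect and cells given 10 µM MG132 for full effect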
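Concentration-response series (up to 46 uM) were applied to TMD8 dual-reporter cells for 4 h at 37C with doxycycline. Green/red ratio, after filter-overlap correction, defined %Activity; red signal alone was normalised to basal cells and zero luminescence.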
DT40 TDP1 CPT = growth inhibition of DT40 Tdp1-/-;hTDP1 cells with camptothecin (screen for TDP1 inhibitors); chicken DT40 Tdp1-/-;hTDP1 cells + 20 nM CPT, ATP luminescence, 48 h; Potency, µM (highest dose often 46.2 µM), for inactives: at the highest dose activity change, negative = growth inhibition, usual class: inhibitors; 12% of 420,000 active; AID 686979; also: potency is read from the fitted curve at half-maximal effect; % is scaled to controls: 0 for no effect and ±100 for the full control effect; nearly all actives have a fitted effect of over 55% in size
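Chicken DT40 Tdp1-/- cells complemented with human TDP1, 400 cells/well, exposed to compounds plus 20 nM camptothecin for at least 48 h at 37 C; viability read as ATP content by CellTiter-Glo luminescence.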
* marks the source's active call; other numbers are inactive results; ? = inconclusive; / = not tested or not shown; [ ] = dose if it differs, or a comment. Unless noted, calls follow the shape of the dose curve; as a rule, active = well fitted curve in the direction sought with a large enough effect; inconclusive = small, poorly fitted or top-dose-only effect, or another doubt; inactive = no such curve, though single readings can be large; an effect the other way counts as inactive or inconclusive.

SMILES | SW480 rerep | DT40 TDP1 no CPT | IL-1B inflam inh | MCF10A rerep | BCR signal inh | DT40 TDP1 CPT
Cc1ccc(C)c(N2CCN(C(=O)c3cc4ccccn4n3)CC2)c1 | -1% | 23µM* | 18 | 15% | 5% | ?
CCCCC1(Br)C(=O)N(c2ccccc2)N(c2ccccc2)C1=O | 1% | 16µM* | -1 | 11% | 0% | ?
Cc1cc(C)c(OCC(=O)N2CC=C(c3ccccc3)CC2)c(C)c1 | 11% | 8% | 27 | 3% | -1% | -13%
COc1ccc(Cl)cc1-c1cc(C(=O)NCc2cccc(Cl)c2)[nH]n1 | / | ? | -15 | / | / | ?
COc1ccc([C@H]2CC(=O)C=C(c3ccc(OC)c(OC)c3)C2)cc1 | -7% | ? | ? | 9.2µM* | 2% | 12µM*
O=C(Nc1ccccc1-c1nc2ccccc2[nH]1)c1ccc(N2C(=O)CCC2=O)cc1 | -6% | 9.2µM* | -10 | ? | 1% | ?
O=C(CCn1ccnc1)Nc1cc(Cl)ccc1O | 8% | ? | 10 | 2% | 0% | -17%
CC1=C(C(=O)OC2CCCCC2)C(c2ccc(C)o2)C2=C(CC(C)(C)CC2=O)N1 (configuration not stated) | 4% | ? | 7 | ? | -2% | 18µM*
CCOc1ccc2nc(N3CCCC(C(=O)NCCCN4CCCCC4)C3)sc2c1 (configuration not stated) | 21% | ? | 0 | -1% | ? | ?
O=S(=O)(c1cccc(-c2nc3n(n2)Cc2ccccc2-3)c1)N1CCCCC1 | -29% | ? | -26 | 1% | 5% | ?
CCOc1ccc(OCc2ccc(C(=O)N/N=C(\C)c3ccccn3)cc2)cc1 | ? | 0.65µM* | 113 | ? | ? | 0.92µM*
Cc1nc2c(C(=O)N3CCN(c4ccccn4)CC3)cnn2c(C)c1Cc1cccc(Cl)c1 | -9% | 23µM* | 13 | ? | 3% | ?
O=c1c(-c2ccco2)nc2ccccc2n1C(CCc1ccccc1)c1nc2ccccc2[nH]1 (configuration not stated) | / | ? | -19 | / | / | ?
O=C1Nc2cc(C(=O)NCCN3CCCCCC3)ccc2S/C1=C/c1ccccc1F | / | 3.7µM* | -102* | / | / | 7.3µM*
O=C(Nc1ccncc1)c1cnn2c1NC(=C1CC1)C=C2C(F)F | / | 11µM* | / | / | / | 10µM*
CC1(C)CC(NC(=O)c2ccccn2)CC(C)(C)N1O | -49% | -2% | -8 | -30% | -4% | -7%
CC(C)c1cc(C(=O)NCCc2cccs2)c(N)s1 | / | ? | -9 | / | / | ?
CC(=O)Nc1ccc(NC(=O)CSc2ccc([N+](=O)[O-])cn2)cc1 | -6% | -10% | -2 | 7% | -9% | 0%
Cc1cc(NC(=O)COC(=O)c2ccccc2[N+](=O)[O-])no1 | -41% | 6% | 23 | 12% | 2% | 0%
Cc1cc(C(=O)N/N=C/c2c(C)[nH]c3ccccc23)n[nH]1 | ? | -20% | -7 | 12% | -17% | 16%
COc1ccc(C2=Nc3nc(-c4ccccc4)cn3C(c3ccc(OC)cc3)C2)cc1 (configuration not stated) | 16µM* | ? | -23 | ? | 4% | -19%
O=Cc1ccnc2ccccc12 | / | -92% | / | / | / | 2.8µM*
COc1ccc(Nc2nc(-c3cccs3)nc3ccccc23)cc1S(=O)(=O)N1CCOCC1 | ? | 3.3µM* | -66* | ? | / | 18µM*
CO[C@H]1[C@H](NC(=O)C(C)C)c2ccccc2C12CCN(Cc1c(C)nn(C)c1Cl)CC2 | / | -12% | / | / | / | 5%
COc1ccc(-c2cc(C)no2)cc1S(=O)(=O)Nc1cccc(C)c1 | ? | -26% | 11 | ? | -6% | -9%
SMILES | SW480 rerep | DT40 TDP1 no CPT | IL-1B inflam inh | MCF10A rerep | BCR signal inh | DT40 TDP1 CPT
Cc1c(Cl)cccc1NC(=O)CC1Oc2ccccc2NC1=O (configuration not stated) | -5% | -2% | 17 | 14% | ? | 2%
COCC(=O)Nc1c(I)c(C(=O)NC[C@@H](O)CO)c(I)c(C(=O)N(C)C[C@@H](O)CO)c1I | -9%[20.6 µM] | / | / | -6%[20.6 µM] | / | /
Nc1nc(-c2ccc(NC(=O)c3ccco3)cc2)cs1 | ? | ? | 2 | 10% | ? | 1%
CCc1cnc(Nc2nc(C(N)Cc3ccc(F)cc3)cs2)nc1 (configuration not stated) | / | 18µM* | -62* | / | / | 12µM*
CC(=O)Nc1ccc(S(=O)(=O)N(Cc2cccnc2)Cc2cc3ccc(C)cc3[nH]c2=O)cc1 | 0% | 15µM* | -10 | -1% | 0% | ?
COc1ccccc1N1CCN(S(=O)(=O)c2c(C)sc3ncn(CC(=O)N(C)c4ccc(C(C)C)cc4)c(=O)c23)CC1 | / | ? | / | / | / | 13µM*
O=C1C2C3C=CC(C3)C2C(=O)N1/N=C/c1cn(Cc2ccccc2)c2ccccc12 (configuration not stated) | 13% | ? | 13 | ? | ? | 16µM*
CC(C)c1cc(-c2cc(C(=O)Nc3ccccc3)on2)nc(NC2CCCC2)n1 | -2% | ? | -19 | ? | / | 26µM*
CCCCCOc1ccc(NC2=CC(=O)CCC2)cc1 | 3% | ? | -4 | 14% | 0% | ?
Brc1cccc(CNCCSc2nnnn2-c2ccccc2)c1 | / | -17% | / | / | / | -27%
CCc1ccccc1N(C)C(=O)CCc1nc(-c2ccc(C)cc2)no1 | 1% | ? | 30 | 1% | -1% | ?
Cc1onc(-c2ccccc2Cl)c1C(=O)N(C)C1CCCCC1 | 0% | 3.7µM* | 22 | 3% | -13% | 4.6µM*
Cc1ccc(C)c(NC(=O)CCN2C(=O)c3ccccc3Sc3ncccc32)c1 | / | 18µM* | / | / | / | ?
COc1ccc(C#Cc2ccc3c(c2)O[C@@H](CN(C)C(=O)Nc2cccc(OC)c2)[C@H](C)CN([C@@H](C)CO)S3(=O)=O)cc1 | / | 18µM* | 19 | / | / | -24%
CC(=O)Nc1cc(C(=O)N2CC3(C)CC2CC(C)(C)C3)cc2ncn(CCc3ccccn3)c12 (configuration not stated) | / | 23µM* | / | / | / | ?
Cc1cc(Oc2ccccc2)nc(C#N)n1 | / | -16% | / | / | / | 2%
CCCNC(=O)c1cc(C2CCCCN2S(C)(=O)=O)on1 (configuration not stated) | / | -7% | 4 | / | / | -9%
CCC(=O)c1ccc(OCC(=O)Nc2ccc3c(c2)OCCO3)cc1 | 12% | 12µM* | -6 | 3% | 0% | -19%
CCC(C)Nc1cc(C)c(C#N)c2nc3ccccc3n12 (configuration not stated) | ? | ? | 16 | ? | ? | -21%

From PubChem
